D2 PAM-1 = HTS Assay for Positive Allosteric Modulators of the Human D2 Dopamine Receptor: Primary Screen for Potentiators | HEK293 T-REx D2, calcium flux, EC20 dopamine potentiation | potentiation, % at 10 µM | hit rate 0.34% among 340,000 | AID 485347, 2010;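 active = potentiation over 3 SD above the plate norm, cut at about 30% in these data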
Target sequence (P14416 whole entry, looked up): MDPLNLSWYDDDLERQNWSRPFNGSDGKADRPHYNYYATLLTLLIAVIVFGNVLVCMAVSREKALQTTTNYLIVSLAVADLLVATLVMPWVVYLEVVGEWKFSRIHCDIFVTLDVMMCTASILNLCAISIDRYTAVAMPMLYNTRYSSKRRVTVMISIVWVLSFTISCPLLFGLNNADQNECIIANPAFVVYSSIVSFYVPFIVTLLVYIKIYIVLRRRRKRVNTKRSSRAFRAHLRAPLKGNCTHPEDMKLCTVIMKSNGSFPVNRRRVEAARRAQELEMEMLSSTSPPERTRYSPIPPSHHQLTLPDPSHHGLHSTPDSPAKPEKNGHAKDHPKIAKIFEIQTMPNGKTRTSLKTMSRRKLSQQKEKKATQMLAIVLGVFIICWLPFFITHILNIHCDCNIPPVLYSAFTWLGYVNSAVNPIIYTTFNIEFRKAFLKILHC
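Primary screen. Calcium kinetics in induced HEK293 T-REx D2 cells: compound pre-addition 180 s, EC20 dopamine, 180 s more.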
D2 PAM-2 = Beta-Arrestin HTS for Positive Allosteric Modulators of the Human D2 Dopamine Receptor: Potentiators | D(2) dopamine receptor (Homo sapiens), P14416 | DiscoveRx D2 beta-arrestin cells, luminescence, 90 min; 100% = 57 uM dopamine signal | potentiation, % (no concentration beside the values) | hit rate 0.23% among 360,000 | AID 624464, 2012; in the data active = potentiation above about 50%; inconclusive = mostly about 30% to 49%
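PathHunter beta-arrestin assay in DiscoveRx D2 cells. Compounds were added with an EC20 of dopamine (50 nM final) for 90 min at 37 deg C. Luminescence was read 1 h after detection reagent, with 57 uM dopamine as the EC100 control.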
D2 antag = HTS Assay for Allosteric Antagonists of the Human D2 Dopamine Receptor: Primary Screen for Antagonists. D(2) dopamine receptor (Homo sapiens), P14416. HEK293 TREx D2 cells, calcium flux, dopamine EC80. inhibition, % at 10 µM. hit rate 2% among 340,000. AID 485344, 2010; in the data active = inhibition above about 30%; inactive = below that, where a call was filed
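HEK293 T-REx D2 cells, tet-induced, calcium dye no-wash. Cpd pintool add, 180 s kinetic, then EC80 DA, 180 s kinetic. Ca flux read.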
D2 ag-1 = HTS Assay for Allosteric Agonists of the Human D2 Dopamine Receptor: Primary Screen for Agonists; HEK293 T-REx D2 cells, calcium flux agonist mode; AID 485358, 2010; D(2) dopamine receptor (Homo sapiens), P14416; activation, % at 2 µM; hit rate 0.53% among 340,000;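 active = activation over 3 SD above normal in the single-dose calcium agonist read, cut at about 30% in these data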
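HEK293 Trex D2 cells, tetracycline-induced, o/n 30 C 5% CO2; no-wash Ca dye, RT 30–90 min; 10-cycle baseline, 23 nl cpd added, kinetic Ca read 180 s; agonist hits = positive Ca response.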
D2 ag-2 = Beta-Arrestin HTS for Positive Allosteric Modulators of the Human D2 Dopamine Receptor: Agonists; D(2) dopamine receptor (Homo sapiens), P14416; DiscoveRx PathHunter D2 beta-arrestin, luminescence, 90 min; 100% = 57 uM dopamine signal; activation, % (test concentration not listed); hit rate 0.084% among 360,000; in the data active = activation above about 40%; inconclusive = between about 15% and that limit
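DiscoveRx PathHunter D2 beta-arrestin cells (2,100/well) attached overnight, then compound-stimulated 90 min at 37 C in HBSS/10 mM HEPES/0.1% Tween-20 buffer; beta-galactosidase complementation read by luminescence after 1 h at ambient temperature. Dopamine 57 uM final (EC100) as control.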
Large screens that a line does not name were inactive. Rows were chosen to be rich in hits. Some 2.4% of all compounds tested hit in one or more screens of this group.

CCOC(=O)C1(c2csc(N)n2)COC(=O)C1 (stereo not drawn)	D2 antag 44
CON(C)C(=O)C[C@@H]1C[C@H](OC(=O)c2ccc([N+](=O)[O-])cc2)CN1C(=O)OC(C)(C)C	none (no result: D2 PAM-1, D2 antag, D2 ag-1)
CCCCC(=O)NC(=S)Nc1ccccc1C(=O)Nc1ccccc1	none
COc1ccc(CNC(=O)/C(C)=C\C(=O)O)cc1	D2 antag 36.3
O=S(=O)(NCCc1cn2ccccc2n1)c1ccc(-c2ccccc2)cc1	none
CCc1ccc(N2CC(C(=O)Nc3nc4ccc(S(C)(=O)=O)cc4s3)CC2=O)cc1 (stereo not drawn)	D2 antag 36.6
COc1ccc(CNC(=O)Cc2c(C)c3c(cc(C)c4c(C)c(C)oc43)oc2=O)cc1OC	none (no result: D2 PAM-2, D2 antag, D2 ag-2)
CCOC(=O)c1c(C)[nH]c(C)c1S(=O)(=O)N(C)CC(=O)N1CCN(c2cccc(Cl)c2)CC1	none (no result: D2 PAM-2, D2 antag, D2 ag-2)
CCOC(=O)CNC(=O)C12CC3CC(C1)CC(c1ccc(C)cc1)(C3)C2	none
O=C(Nc1ccc(Cl)c([N+](=O)[O-])c1)ONC1=NCCCCC1	D2 PAM-2 54, D2 ag-2 inconclusive (no result: D2 PAM-1, D2 antag, D2 ag-1)
N#CCCn1cc(/C=N/N=C2\NC(=O)C(CC(=O)O)S2)c(-c2ccc(F)cc2)n1 (stereo not drawn)	D2 antag 35.1
NC(=Nc1ccccc1)Nc1ccccc1	D2 antag 55.8, D2 ag-1 79.1
Cc1cc(OCC(=O)Nc2c(C(=O)c3ccccc3)oc3ccccc23)cc(C)c1Cl	none (no result: D2 PAM-2, D2 antag, D2 ag-2)
O=[N+]([O-])c1ccc(/C=N/n2cnc3ccccc32)s1	D2 PAM-2 64, D2 ag-2 inconclusive
O=c1[nH]c(/C=C/c2ccc3c(c2)OCO3)c([N+](=O)[O-])c(=O)[nH]1	none (no result: D2 PAM-2, D2 ag-2)
CCSc1nnc2ccc(-c3ccc(C)cc3)nn12	none
CC(CCc1ccccc1)NC(=O)c1ccccc1 (stereo not drawn)	none (no result: D2 antag, D2 ag-1)
CCOC(=O)N1CCN(CC(O)COc2ccccc2C(C)C)CC1 (stereo not drawn)	none
O=c1[nH]c(/C=C/c2ccc([N+](=O)[O-])cc2)c([N+](=O)[O-])c(=O)[nH]1	D2 PAM-2 52, D2 ag-2 inconclusive
CC(C)(CN1CCN(Cc2ccccc2)CC1)NS(=O)(=O)c1ccc(Cl)cc1	D2 antag 43.6
COc1ccc(C2C(=O)N(C3CCC(C)CC3)CC(=O)N2Cc2ccc(C)cc2)cc1OC (stereo not drawn)	none (no result: D2 PAM-2, D2 antag, D2 ag-2)
O=c1cc(-c2ccc(OCc3ccccc3)cc2)oc2cc(OCc3ccccc3)cc(OCc3ccccc3)c12	none (no result: D2 PAM-1, D2 antag, D2 ag-1)
Cc1ccc(CN2CCN(C3CCN(S(=O)(=O)N(C)C)CC3)C(=O)C2=O)cc1	none (no result: D2 PAM-2, D2 antag, D2 ag-2)
CCCCCn1c(Sc2ccccc2)nc2c1c(=O)[nH]c(=O)n2C	D2 antag 31
O=C(CN1CCN(c2ccc(O)cc2)CC1)Nc1ccc2c(c1)OCCO2	D2 ag-1 36, D2 ag-2 inconclusive
Cc1ccc(C)c(N(CC(=O)NC2CCCC2)C(=O)CCC(=O)Nc2cc(C)on2)c1	D2 antag 36
COc1ccc(NC(=O)c2cc(-c3ccccc3OC)on2)cc1	D2 antag 32
CCOC(=O)N1CCN(CCC(=O)Nc2ccc(OC)cc2)CC1	none
Cc1ccc2c(c1)-c1[nH]c(=S)ncc1CS2	D2 PAM-2 60.4
CCCCNc1c2c3c(cccc3n(C)c1=O)C(=O)c1ccccc1-2	D2 ag-1 92.8
CCC(c1nnnn1C1CCCC1)N1CCN(c2ccccc2F)CC1 (stereo not drawn)	none
CN1CCN(C(c2cccs2)c2nnnn2Cc2ccc(F)cc2)CC1 (stereo not drawn)	D2 antag 42
CCN1CCCC1CNC(=O)c1ccc(Sc2ccc(F)cc2)c([N+](=O)[O-])c1 (stereo not drawn)	D2 antag 34.7
CN1C(=O)c2oc3ccccc3c(=O)c2C1c1ccccn1 (stereo not drawn)	D2 PAM-1 32
O=C(Nc1ccc(Cl)cc1)C1Cc2c(-c3cccc(F)c3)ccnc2O1 (stereo not drawn)	none (no result: D2 PAM-1, D2 antag, D2 ag-1)
O=C(NCCO)C1(c2ccc(Cl)cc2)CCCC1	D2 antag 32
CCc1nnc(NC(=O)c2ccc(S(=O)(=O)N3CCCC3)cc2)s1	none
O=C(CN(c1ccc(Cl)c(C(F)(F)F)c1)S(=O)(=O)c1ccccc1)N1CCOCC1	D2 antag 35
O=C(Nc1cccc(Cl)c1)c1ccc2nc(CCc3ccccc3)oc2c1	none (no result: D2 PAM-2, D2 antag, D2 ag-2)
Cc1cccc(CNC(=O)C2CCN(c3nc4ccc(Cl)cc4[nH]3)CC2)c1	none (no result: D2 PAM-1, D2 PAM-2, D2 antag, D2 ag-2)
COc1cccc(N2CCN(Cc3cccnc3)CC2)c1	none
COCCCN1C(=O)c2ccc(C(=O)NCc3ccccn3)cc2C1=O	D2 PAM-1 31.5
COc1cc(/C=N\NC(=O)c2ccc(C)nc2)ccc1OC(=O)c1ccco1	D2 antag 34
O=C(O)COc1ccccc1/C=C1\SC(=S)N(NC(=O)c2ccccc2O)C1=O	none
S=c1nc(-c2ccccc2)n(CCCn2ccnc2)c2c1CCCC2	D2 antag 39.1
CCN(CC)C(=O)c1sc2c(c1C)c(=O)n(-c1ccc(Cl)c(Cl)c1)c(=O)n2Cc1cc(=O)n2ccccc2n1	none (no result: D2 PAM-2, D2 antag, D2 ag-2)
O=C(CCC1CCCCC1)Nc1nccs1	D2 antag 42.6
Cc1cc(SCC(=O)N/N=C/c2ccc(O)c(O)c2O)c(C)cc1Br	D2 PAM-2 56.8, D2 ag-2 inconclusive
COc1ccc(-c2cc(C(F)F)n3ncc(C(=O)N4CCN5CCCC5C4)c3n2)cc1 (stereo not drawn)	D2 antag 52
CCc1cc2ccc(C)cc2nc1SCC(=O)c1ccc(NC(C)=O)cc1	none
CC(=O)Nc1cncc(-c2cnn(CC(C)C)c2)n1	none (no result: D2 PAM-1, D2 antag, D2 ag-1)
O=C(Nc1cccc(S(=O)(=O)NC2=NCCCCC2)c1)c1cc(-c2ccncc2)nc2ccccc12	D2 PAM-2 98
Cc1cc(C)c(/C=C(\C#N)C(N)=S)c(C)c1	D2 antag 84.0
CCCC12CN3CC(C)(CN(C1)C3c1cn(CC)c3ccccc13)C2=O (stereo not drawn)	none (no result: D2 PAM-2, D2 antag, D2 ag-2)
Cc1cccc(C)c1NC(=S)N(C)CCc1ccccn1	none
COc1cc(C2Nc3cccc4cccc(c34)N2)ccc1O	none
COc1cccc2sc(N(Cc3cccnc3)C(=O)c3ccc4c(c3)OCCO4)nc12	none (no result: D2 PAM-2, D2 antag, D2 ag-2)
CCc1ccc(OC(C)C(=O)N2CCC(c3nc4ccccc4s3)CC2)cc1 (stereo not drawn)	none (no result: D2 PAM-2, D2 antag, D2 ag-2)
COc1ccc(-n2nc([N+](=O)[O-])c(=NCCC3=CCCCC3)n2O)cc1	D2 PAM-2 74, D2 ag-2 51
COc1ccc(Cc2nc3ccc(C(=O)N4CCC[C@H]4CO)cc3o2)cc1	none
O=C(N/N=C/c1cc2c(cc1Br)OCO2)c1ccccn1	none
CC(=O)c1cccc(NC(=S)N2CCN(c3ccccn3)CC2)c1	D2 ag-1 40
CC(=O)c1cccc2c1OC(C)C(=O)N2Cc1ccc(Cl)cc1 (stereo not drawn)	none (no result: D2 PAM-1, D2 antag, D2 ag-1)
O=C(Nc1ccccc1)c1ccc2nc(-c3ccco3)c(-c3ccco3)nc2c1	D2 PAM-2 inconclusive
CCN(CC)CC#CCC(O)(c1ccccc1)c1ccc(Br)cc1 (stereo not drawn)	D2 antag 34.5
O=C(COc1cccc(Cl)c1)N1CCC(c2nc3ccccc3s2)CC1	none (no result: D2 PAM-2, D2 antag, D2 ag-1, D2 ag-2)
Cc1ccc([N+](=O)[O-])cc1NC(=O)Nc1onc(C)c1C	D2 antag 47
COc1cc(NC(=S)NC(=O)CCc2ccccc2)cc(OC)c1	D2 PAM-2 62

Screening data (PubChem BioAssay)
